Screens (PubChem BioAssay)
A selection: hits, their analogues and other compounds. The true share with any hit is near 13%.
USP8 inh: blocks human USP8 ubiquitin-rhodamine cleavage; P40818; purified USP8, Ub-rhodamine cleavage fluorescence, 30 min; inhibition, % at 20 µM; actives 4.2% (n = 47,000); AID 1645853
USP10 block: human USP10 deubiquitinase inhibition | inhibition, % at 20 µM | actives 1.1% (n = 47,000) | Q14694 | purified USP10, Ub-rhodamine fluorescence, 60 min
OTUD3 block: blocks human OTUD3 ubiquitin-rhodamine cleavage; inhibition, % at 25 µM; actives 0.7% (n = 47,000); purified OTUD3, Ub-rhodamine fluorescence, 2 h; AID 1645858
USP17 inh: human USP17-like deubiquitinase inhibition; purified USP17, Ub-rhodamine cleavage fluorescence, 3 h; inhibition, % at 50 µM; actives 6.5% (n = 47,000); AID 1645855
USP30 inh: human USP30 deubiquitinase inhibition. Q70CQ3. purified USP30, Ub-rhodamine cleavage fluorescence. inhibition, % at 25 µM. actives 5.3% (n = 47,000). AID 1645860
Target sequence (Q70CQ3 whole entry, looked up): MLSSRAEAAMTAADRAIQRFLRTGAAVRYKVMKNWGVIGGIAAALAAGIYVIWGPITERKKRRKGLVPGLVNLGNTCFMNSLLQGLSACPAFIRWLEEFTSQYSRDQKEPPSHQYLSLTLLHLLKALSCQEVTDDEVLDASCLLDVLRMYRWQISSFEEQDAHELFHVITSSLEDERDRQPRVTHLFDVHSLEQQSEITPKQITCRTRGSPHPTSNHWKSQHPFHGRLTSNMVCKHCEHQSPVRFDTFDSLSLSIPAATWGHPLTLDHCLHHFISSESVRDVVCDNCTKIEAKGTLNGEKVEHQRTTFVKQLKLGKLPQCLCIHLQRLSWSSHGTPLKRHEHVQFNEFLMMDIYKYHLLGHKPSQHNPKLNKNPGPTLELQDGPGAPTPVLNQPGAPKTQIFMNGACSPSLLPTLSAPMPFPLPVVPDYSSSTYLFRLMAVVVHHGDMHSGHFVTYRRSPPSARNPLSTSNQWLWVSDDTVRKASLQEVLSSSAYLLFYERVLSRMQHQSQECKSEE
USP28 block: inhibitors of human USP28 deubiquitinase; actives 3% (n = 47,000); inhibition, % at 25 µM; AID 1645857; purified USP28, Ub-rhodamine cleavage fluorescence, 30 min
Of the large screens only hits and unclear results are named; the others gave an inactive call. No stated cut-off is given here; in the data, active means inhibition above about 30%; inactive means the rest.

O=C(NC1CCCCC1)N1CC[C@H](c2nc3ccccc3o2)C1	none
Cc1ccc(NC(=O)Cn2cc(S(=O)(=O)N3CCCCC3)ccc2=O)cc1	USP30 inh 44
CCc1ccc(NC(=O)N2CCCC(CN3CCc4ccccc4C3)C2)cc1 (centres undefined)	none
O=C(Nc1ccncc1)c1cc(Br)ccc1F	USP30 inh 35
Cc1ccccc1S(=O)(=O)N1CCN(c2cc(-c3ccncc3)[nH]n2)CC1	none (no result: USP17 inh)
CNC(=O)N1CCCN(C2CCN(Cc3ccccc3)C2=O)CC1 (centres undefined)	USP30 inh 30
COc1ccc2ncc(S(=O)(=O)c3ccccc3)c(N3CCCCCC3)c2c1	none
CCC(C)NC(=O)Cn1cc(-c2nnc(CN3CCC(C)CC3)o2)c2ccccc21 (centres undefined)	USP30 inh 36
COc1ccc2c(c1)CCc1c-2n[nH]c1C(=O)Nc1ccc(F)cc1C	USP30 inh 30.5
COc1ccccc1CNc1nnc(-c2nc(C3CC3)no2)c2ccccc12	USP30 inh 34
Cc1nnc(C(=O)Nc2ccc(C(=O)NCc3ccc(Cl)cc3)cc2)s1	none
CCc1cccc(C)c1NC(=O)Cn1c(C(C)NC(=O)c2ccc(C)cc2)nc2ccccc21 (centres undefined)	USP8 inh 75, USP10 block 44, USP17 inh 61, USP30 inh 54, USP28 block 40
Cc1ccnc(NS(=O)(=O)c2ccc(NC(=O)c3ccc(S(=O)(=O)N(C)c4ccccc4)cc3)cc2)n1	none
N#Cc1ccc(NC(=O)COC(=O)C(Cc2c[nH]c3ccccc23)NC(=O)c2ccc(F)cc2)cc1 (centres undefined)	none
COC(=O)c1ccc(NC(=O)CSc2nnc(-c3ccc(O)cc3)n2Cc2ccco2)cc1	USP30 inh 84
CCOc1ccc2[nH]c3c(=O)n(CCC4=CCCCC4)cnc3c2c1	USP8 inh 47 (no result: USP17 inh)
O=C(NCc1ccc2c(c1)OCCCO2)c1ccc2c(c1)OCCCO2	none
COc1ccc(CC(=O)Nc2cccc(-c3cn4cccnc4n3)c2)cc1	USP17 inh 31.0
COc1cccc(OCCCn2c(CN(C)C(=O)c3ccco3)nc3ccccc32)c1	none
Cc1sc(NC(=O)CNc2ccccc2)nc1-c1ccc2c(c1)CCN2C(=O)C(C)C	USP17 inh 51
CCOC(=O)c1ccc(N2C(=O)[C@@H]3[C@H]4c5ccccc5C=CN4C(C(=O)c4ccco4)[C@@H]3C2=O)cc1 (some centres undefined)	none
Cc1ccc2[nH]c3c(=O)n(CCc4ccccc4)cnc3c2c1	USP8 inh 32
CS(=O)(=O)N1CCN(Cc2ccc(=O)n(CC3CC3)c2)CC1	USP8 inh 48
Cc1ccc(CC(=O)Nc2ccc(C)cc2-c2n[nH]c(C3CC3)n2)cc1	USP8 inh 64, USP10 block 30
Cc1ccc(NC(=O)Cc2nc(-c3ccccc3)n[nH]2)c(C)c1	none
CC[C@@H](C(=O)[C@@H](C)[C@@H](O)[C@H](C)CCc1ccc(C)c(O)c1C(=O)O)[C@@H]1O[C@](CC)([C@H]2CC[C@](O)(CC)[C@H](C)O2)C[C@@H]1C	USP10 block 60, USP17 inh 56, USP30 inh 60
O=C(Nc1ncccc1O)C1CC(=O)N(c2ccc3c(c2)OCO3)C1 (centres undefined)	USP8 inh 55
CC1(C(=O)NC2CCCCCC2)Cc2ccccc2C(=O)N1CCN1CCCCCC1 (centres undefined)	none
CCOC(=O)c1cccc(N=Cc2sc(O)c3ccccc23)c1	none
C[C@@]12C[C@H](CN)N(C(=O)c3n[nH]c4c3CCC4)[C@@H]1CCCC[C@H]2O	none
O=C(NCc1cnc(C2CCCCO2)nc1)c1n[nH]c2c1CCC2 (centres undefined)	none
COC(=O)CN1c2ccccc2NC2=C(C(=O)CC(C)(C)C2)C1c1cccs1 (centres undefined)	USP30 inh 30.9
COc1cccc(-c2noc(-c3occc3Br)n2)c1	USP17 inh 40
COc1ccc(-c2nnn(CC(=O)Nc3ccccc3)n2)cc1	USP17 inh 49, USP30 inh 46, USP28 block 39
Cc1ncoc1C(=O)N1CCCCC1c1ncc(Cc2ccc(F)cc2)o1 (centres undefined)	none
N#Cc1ccc(NC(=O)c2ccc(S(=O)(=O)N3CCCCC3)cc2)cc1	USP30 inh 53.9
CSCc1cc(NCc2ccccc2)nc(-c2ccncc2)n1	USP30 inh 41
Cc1cc(N2CCN(c3ncccn3)CC2)nc2ccc(NC(=O)C3CC3)cc12	none
O=c1[nH]c(C2CCN(S(=O)(=O)c3ccccc3)CC2)nc2c1nnn2Cc1c(Cl)cccc1Cl	USP10 block 32, USP30 inh 39
CCN1C(=O)Cc2cc(NS(=O)(=O)c3cc(C)ccc3OC)ccc21	USP17 inh 47.2
c1cncc(-c2nc(Nc3ccc4c(c3)OCCO4)c3ccccc3n2)c1	USP17 inh 42, USP30 inh 53, USP28 block 44
COc1ccc(NC(=O)CN2C(=O)c3ccccc3Sc3ccc(C(=O)N4CCCC4)cc32)c(OC)c1	USP17 inh 55, USP30 inh 49
CCn1c(=O)c2nscc2n(CC(=O)NCc2ccccc2)c1=O	none
CCc1ccc(NC(=O)CSc2ncc(S(=O)(=O)c3ccccc3)c(=O)[nH]2)cc1	USP30 inh 38
CCN(CC)S(=O)(=O)c1cccc(NC(=O)c2ccc(OC(F)(F)F)cc2)c1	USP28 block 30.2
CC1CCN(c2ccc(-c3nc(-c4ccccc4)no3)nn2)CC1	none
CCOC(=O)C(Cc1ccccc1)NC(=O)Cn1nnc(-c2ccccc2)n1 (centres undefined)	USP30 inh 35
COc1c(C)c(OC(=O)c2c(C)c(C)c(OC(=O)c3c(C)c(C)c(O)c(C)c3O)c(C)c2OC)c(C)c(C)c1C(=O)O	USP10 block 66, USP17 inh 51, USP30 inh 54, USP28 block 70
Cc1cccc(NC(=O)Cn2cc(S(=O)(=O)c3ccccc3)c(=O)c3ccc(C)nc32)c1	none
Cc1ccc(S(=O)(=O)c2c(C(=O)N3CCCCC3)cnc3ccccc23)c(C)c1	none
CCOc1ccc(NS(=O)(=O)c2ccc(NC(=O)COc3ccccc3C)cc2)cc1	USP30 inh 43.0
COc1cc2c(cc1OC)-c1cc(Oc3ccc4cccnc4c3)nc(=O)n1CC2	USP8 inh 35, USP17 inh 49
Cc1sc(NCc2ccccc2)nc1-c1ccccc1	USP28 block 40
COc1ccc(CCNC(=O)c2ccccc2N2C(=O)N3CCc4c([nH]c5ccc(OC)cc45)[C@@]3(C)C2=O)cc1	USP17 inh 43, USP30 inh 41
COc1ccc(NC(=O)c2[nH]nc3c2COc2ccccc2-3)c(OC)c1	USP8 inh 58.5, USP17 inh 76.6
CC(C)C(NC(=O)c1ccc(C(C)(C)C)cc1)C(=O)OCC(=O)c1c[nH]c2ccccc12 (centres undefined)	none
CCOc1ccc(NC(=O)COc2cccc(-n3cnnn3)c2)cc1	USP30 inh 34, USP28 block 55
CS(=O)(=O)N(Cc1ccco1)Cc1cc2ccccc2[nH]c1=O	none
COc1cccc(CC(=O)N2CCCc3c(cnn3C)C2)c1	none
Cc1c(C(=O)N(C)C2CCN(C)CC2)oc2c1/C(=N\O)CC(C)(C)C2	none
